# Assay results as given in PubChem BioAssay (NCATS).
# Several values for one entry are separate records, joined by “and”; a condition that tells them apart may be missing. Equal values may be shown once. Results filed as inconclusive are left out. Entries that show only a call come without a potency. Unmarked numbers belong to inactive results. Activity calls are given as the source filed them. Unless noted, calls follow the shape of the dose curve; as a rule, active = well fitted curve in the direction sought with a large enough effect; inconclusive = small, poorly fitted or top-dose-only effect, or another doubt; inactive = no such curve, though single readings can be large; an effect the other way counts as inactive or inconclusive.
# Tested on: not listed separately
# Experiment: Counterscreen qHTS for small molecule stabilizers of the endoplasmic reticulum resident proteome: GLuc-NoTag assay (AID 1508627); also: potency is read from the fitted curve at half-maximal effect
# Settings: Gaussia luciferase NoTag secretion counterscreen, luminescence, thapsigargin 100 nM for final 4 h; series mostly up to 76.4 µM
# In short: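 Counterscreen line: SH-SY5Y-GLuc-NoTag. Seed, 5 h; compound, 19 h; thapsigargin 100 nM, 4 h; 37C/5% CO2. Readout: secreted GLuc luminescence, coelenterazine 0.07x final, no lysis.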
row,SMILES,Potency
1,CCCC(C(=O)OCCN(CC)CC)(c1ccccc1)c1ccccc1,17800 nM (active)
2,CN1C[C@H](C(=O)N[C@]2(C)O[C@@]3(O)[C@@H]4CCCN4C(=O)[C@H](Cc4ccccc4)N3C2=O)C[C@@H]2c3cccc4[nH]cc(c34)C[C@H]21,inactive
3,OC(CCN1CCCCC1)(c1ccccc1)C1CCCCC1 (stereo not given),inactive
4,Cc1nc2sccn2c(=O)c1CCN1CCC(=C(c2ccc(F)cc2)c2ccc(F)cc2)CC1,inactive
5,CCN(CC)CCCN(c1ccccc1)C1Cc2ccccc2C1,inactive
6,NC(=Nc1ccccc1)Nc1ccccc1,inactive

# Tested on: not listed separately
# Experiment: Cell Viability qHTS for small molecule stabilizers of the endoplasmic reticulum resident proteome (AID 1508629);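 also: human SH-SY5Y neuroblastoma cells carrying the GLuc-SERCaMP reporter; compound exposure about 46 h in total before the viability read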
# Settings: cell viability counter-screen, 100 nM thapsigargin for final 4 h
row,SMILES,max response [%]
1,OC(CCN1CCCCC1)(c1ccccc1)C1CCCCC1 (stereo not given),13.7
2,Cc1nc2sccn2c(=O)c1CCN1CCC(=C(c2ccc(F)cc2)c2ccc(F)cc2)CC1,-2.38
3,NC(=Nc1ccccc1)Nc1ccccc1,21.8

# Tested on: not listed separately
# Experiment: Primary qHTS for small molecule stabilizers of the endoplasmic reticulum resident proteome: Secreted ER Calcium Modulated Protein (SERCaMP) assay (AID 1508630); also: potency is read from the fitted curve at half-maximal effect
# Settings: SH-SY5Y GLuc-SERCaMP (Gaussia luciferase released on ER calcium loss) secretion, thapsigargin, luminescence; series mostly up to 38.4 µM
# In short: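 The SH-SY5Y reporter protocol was run at 3 concentrations up to 38.3 uM (primary) or 11 concentrations (follow-up): 16 h compound, 100 nM thapsigargin for 4 h, then extracellular luciferase luminescence.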
row,SMILES,Potency
1,CSc1ccc(C(=O)c2[nH]c(=O)[nH]c2C)cc1,inactive
2,C[C@]12C=CC(=O)C=C1CC[C@H]1[C@@H]3C[C@@H](O)[C@](O)(C(=O)CO)[C@@]3(C)C[C@H](O)[C@@]12F,inactive
3,CCOC(=O)C1=C(C)NC(C)=C(C(=O)OC)C1c1cccc([N+](=O)[O-])c1 (stereo not given),inactive
4,Cc1nnc(SCC2=C(C(=O)O)N3C(=O)[C@@H](NC(=O)Cn4cnnn4)[C@H]3SC2)s1,inactive
5,CC(C)NCC(O)c1cc(O)cc(O)c1 (stereo not given),inactive
6,C[n+]1cc2c3c(ccc2c2ccc4cc5c(cc4c21)OCO5)OCO3,inactive
7,CCCCOCCOCCOCc1cc2c(cc1CCC)OCO2,inactive
8,CO[C@@]1(NC(=O)CSCC#N)C(=O)N2C(C(=O)O)=C(CSc3nnnn3C)CS[C@@H]21,inactive
9,NC(=Nc1ccccc1)Nc1ccccc1,3160 nM (active)
10,CCCN1C[C@H](CSC)C[C@@H]2c3cccc4[nH]cc(c34)C[C@H]21,inactive
11,CC(=O)[C@]1(O)Cc2c(O)c3c(c(O)c2[C@@H](O[C@H]2C[C@H](N)[C@H](O)[C@H](C)O2)C1)C(=O)c1ccccc1C3=O,inactive

# Tested on: not listed separately
# Experiment: A High-Content qHTS Against Drug Library for the Identification of Small Molecules that Inhibit DYT1 Early Onset Primary Dystonia-Associated Cell Pathology (AID 1645839; calls by dose curve)
# Settings: HEK293 Flp-In EGFP-delE TorsinA, punctate imaging, 48 h; series mostly up to 46.1 µM
# In short: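 Cells were seeded and left for 24 h, then dosed with compound alongside tetracycline induction of mutant EGFP-TorsinA. They were incubated for 48 h, fixed in 4% paraformaldehyde, permeabilized and imaged for mislocalization (%pathology) and cell count.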
row,SMILES,Potency
1,Cc1cc(C)c(/C=C2\C(=O)Nc3ccccc32)[nH]1,inactive
2,CSc1ccc(C(=O)c2[nH]c(=O)[nH]c2C)cc1,inactive
3,C[C@]12C=CC(=O)C=C1CC[C@H]1[C@@H]3C[C@@H](O)[C@](O)(C(=O)CO)[C@@]3(C)C[C@H](O)[C@@]12F,inactive
4,CCOC(=O)C1=C(C)NC(C)=C(C(=O)OC)C1c1cccc([N+](=O)[O-])c1 (stereo not given),inactive
5,Cc1nnc(SCC2=C(C(=O)O)N3C(=O)[C@@H](NC(=O)Cn4cnnn4)[C@H]3SC2)s1,inactive
6,CC(C)NCC(O)c1cc(O)cc(O)c1 (stereo not given),inactive
7,CC(=O)Oc1cc(C(C)C)c(OCCN(C)C)cc1C,inactive
8,CCCCOCCOCCOCc1cc2c(cc1CCC)OCO2,inactive
9,C[C@H](CS)C(=O)N1CCC[C@H]1C(=O)O,inactive
10,CO[C@@]1(NC(=O)CSCC#N)C(=O)N2C(C(=O)O)=C(CSc3nnnn3C)CS[C@@H]21,inactive
11,NC(=Nc1ccccc1)Nc1ccccc1,inactive
12,CCN1CCc2nc(N)oc2CC1,inactive
13,CCCN1C[C@H](CSC)C[C@@H]2c3cccc4[nH]cc(c34)C[C@H]21,inactive
14,CCCOc1ccccc1-c1nc2n[nH]nc2c(=O)[nH]1,inactive

# Biological target: Cytochrome P450 2D6 (Homo sapiens) (UniProt P10635)
# Sequence (P10635 whole entry, looked up): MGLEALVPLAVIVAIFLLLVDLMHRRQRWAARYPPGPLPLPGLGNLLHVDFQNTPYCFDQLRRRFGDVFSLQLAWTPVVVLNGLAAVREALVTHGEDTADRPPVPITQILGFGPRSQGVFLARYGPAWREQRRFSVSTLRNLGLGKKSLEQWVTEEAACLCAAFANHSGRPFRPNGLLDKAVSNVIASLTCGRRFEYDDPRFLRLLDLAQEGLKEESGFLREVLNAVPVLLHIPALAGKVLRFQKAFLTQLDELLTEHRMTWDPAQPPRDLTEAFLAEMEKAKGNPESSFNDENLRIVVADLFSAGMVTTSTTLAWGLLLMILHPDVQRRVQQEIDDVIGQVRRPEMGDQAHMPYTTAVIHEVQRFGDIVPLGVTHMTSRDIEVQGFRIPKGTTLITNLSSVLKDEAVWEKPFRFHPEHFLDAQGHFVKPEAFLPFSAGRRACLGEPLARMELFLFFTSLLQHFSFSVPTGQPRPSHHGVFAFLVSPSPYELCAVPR
# Experiment: Cytochrome P450 family 2 subfamily D member 6 (CYP2D6) small molecule antagonists: luciferase biochemical (cell-free) qHTS assay (AID 1645840; active = well fitted curve in the direction sought with a large enough effect in the repeat runs; an effect the other way counts as inactive or inconclusive; also: nearly all actives have a fitted effect of over 55% in size; also: potency is read from the fitted curve at half-maximal effect)
# Settings: P450-Glo CYP2D6 enzyme, luciferin luminescence, 1 h; series mostly up to 57.4 µM
# In short: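 P450-Glo CYP2D6 system: proluciferin substrate converted by enzyme to luciferin, read by luminescence proportional to activity. Enzyme-substrate mix with compound 10 min at room temperature, then NADPH regeneration 1 h before detection reagent.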
row,SMILES,Potency
1,Cc1cc(C)c(/C=C2\C(=O)Nc3ccccc32)[nH]1,inactive
2,Cc1ccc(Cl)c(Nc2ccccc2C(=O)O)c1Cl,inactive
3,CCCC(C(=O)OCCN(CC)CC)(c1ccccc1)c1ccccc1,0.0347 µM (active)
4,COC(=O)[C@H]1[C@H]2C[C@@H]3c4[nH]c5cc(OC)ccc5c4CCN3C[C@H]2C[C@@H](OC(=O)c2cc(OC)c(OC)c(OC)c2)[C@@H]1OC,15.5 µM (active)
5,C[C@]12C=CC(=O)C=C1CC[C@H]1[C@@H]3C[C@@H](O)[C@](O)(C(=O)CO)[C@@]3(C)C[C@H](O)[C@@]12F,inactive
6,COc1cc2c(cc1OC)-c1cc(=Nc3c(C)cc(C)cc3C)n(C)c(=O)n1CC2,12.3 µM (active)
7,CCOC(=O)C1=C(C)NC(C)=C(C(=O)OC)C1c1cccc([N+](=O)[O-])c1 (stereo not given),13.8 µM (active)
8,OC(CCN1CCCCC1)(c1ccccc1)C1CCCCC1 (stereo not given),1.74 µM (active)
9,Cc1nc2sccn2c(=O)c1CCN1CCC(=C(c2ccc(F)cc2)c2ccc(F)cc2)CC1,3.09 µM (active)
10,COCCCC/C(=N\OCCN)c1ccc(C(F)(F)F)cc1,0.977 µM (active)
11,C[n+]1cc2c3c(ccc2c2ccc4cc5c(cc4c21)OCO5)OCO3,6.74 µM (active)
12,C[C@]12CC[C@@H]3c4ccc(O)cc4C[C@@H](CCCCCCCCCS(=O)CCCC(F)(F)C(F)(F)F)[C@H]3[C@@H]1CC[C@@H]2O (stereo not given in full),inactive
13,CC(=O)Oc1cc(C(C)C)c(OCCN(C)C)cc1C,8.71 µM (active)
14,CCCCOCCOCCOCc1cc2c(cc1CCC)OCO2,1.56 µM (active) and 1.74 µM (active)
15,O=C1NCN(c2ccccc2)C12CCN(CCCC(c1ccc(F)cc1)c1ccc(F)cc1)CC2,0.436 µM (active)
16,CCN(CC)CCCN(c1ccccc1)C1Cc2ccccc2C1,0.0389 µM (active)
17,C[C@H](CS)C(=O)N1CCC[C@H]1C(=O)O,inactive
18,CC(C)COCC(CN(Cc1ccccc1)c1ccccc1)N1CCCC1 (stereo not given),0.0347 µM (active)
19,CO[C@@]1(NC(=O)CSCC#N)C(=O)N2C(C(=O)O)=C(CSc3nnnn3C)CS[C@@H]21,inactive
20,CNCCC(Oc1ccccc1OC)c1ccccc1 (stereo not given),1.74 µM (active)
21,CN(C)CCCN1c2ccccc2Sc2ccc(C(F)(F)F)cc21,0.0977 µM (active)
22,NC(=Nc1ccccc1)Nc1ccccc1,461 nM (active) and 1.55 µM (active)
23,CCN1CCc2nc(N)oc2CC1,inactive
24,CCCN1C[C@H](CSC)C[C@@H]2c3cccc4[nH]cc(c34)C[C@H]21,0.055 µM (active)
25,CC(=O)[C@]1(O)Cc2c(O)c3c(c(O)c2[C@@H](O[C@H]2C[C@H](N)[C@H](O)[C@H](C)O2)C1)C(=O)c1ccccc1C3=O,17.4 µM (active)
26,CCCOc1ccccc1-c1nc2n[nH]nc2c(=O)[nH]1,inactive
